Screens from PubChem.
KDM5B inhibitor = blocks human KDM5B histone demethylase activity; Potency, µM (top dose mostly 57.7 µM), hits mostly inhibitors; KDM5B demethylase, FDH-coupled NADH fluorescence (FDH is formaldehyde dehydrogenase); AID 1347165; 220,000 compounds, 2.6% hits; Q9UGL1; active means well fitted inhibition curve with a large enough effect; further: 0% is about no effect; nearly all actives have a fitted effect of over 70% in size
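Here, H3K4me3 peptide (12.5 µM in substrate mix) is demethylated by KDM5BΔAP, 200 nM final, after 10 min compound exposure. Formaldehyde product is coupled through FDH (0.25 U/mL in mix) to NADH fluorescence; 30-min ΔRFU feeds dose-response curves.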
The depositor's hits bear a star; i = inactive. Shown is part of a subset that was picked to be rich in hits. Potency means the concentration at half of the fitted maximal effect.

SMILES	KDM5B inhibitor
CC(C)NC(=O)NC1=C(C#N)C(C)(C)Cc2ccccc21	i
COC(=O)c1cc(S(=O)(=O)Nc2ccc(Cl)cc2F)c[nH]1	i
COc1cccc([C@@H]2CN(C(=O)c3n[nH]c4c3CCCC4)C[C@H]2C(=O)O)c1	i
CCOc1ccc(CC(=O)N2CCC(Cc3nc(-c4ccc(OC)cc4)no3)CC2)cc1OCC	i
FC(F)(F)c1ccc(-c2noc([C@@H]3Cc4nc[nH]c4CN3Cc3cc4ccccc4o3)n2)cc1	25.1µM*
Cc1ccc(NC(=O)C2=COCCO2)cc1Cl	i
COc1ccc(OC)c(CC(=O)N2CCC3(CC2)OCCCC3O)c1 (configuration not stated)	i
Cc1ccc(OCCN(C)C(=O)NCc2ccccc2)cc1	i
O=C(Cc1ccccc1Cl)NC1CCN(c2cc(-c3ccccc3)[nH]n2)C1 (configuration not stated)	i
O=C(NCc1ccccc1)N1CC(n2cc(C(=O)N3CCOCC3)nn2)C1	i
O=C(NCc1nnc2c(-c3nc(C4CC4)no3)cccn12)c1cccc(Cl)c1	28.2µM*
COc1ccccc1Nc1ncc2c(n1)CN(C(=O)c1ccccc1)CCN2	i
Cc1noc(C)c1CN1CCc2nc(C(=O)NCc3ccccc3)oc2CC1	i
COc1ccc(-c2cc(C(=O)O)c3c(C(C)C)noc3n2)cc1OC	i
Cc1nc2cc(NS(=O)(=O)c3cc(Cl)ccc3Cl)ccc2o1	i
COCCCNC(=O)C1CCCN(Cc2ccncc2)CCC(=O)NCC1 (configuration not stated)	25.1µM*
Cc1ccc(Nc2nc(NC3CCCCC3)nc3c2cnn3C)cc1	i
C/C(=N\NC(=O)c1cccc2ccccc12)c1ccc(Cl)s1	i
Cc1ccc(CC(=O)NC2CCN(c3nnc4cccc(C)n34)CC2)cc1	31.6µM*
Cc1cc(C[C@@H]2COC[C@@H]2NC(=O)CCn2cnc3ccccc32)on1	i
Cc1cc2c(c(=O)n(-c3ccc(F)cc3)c(=O)n2CC(=O)Nc2ccc(F)cc2)n1C	i
O=C(c1cc(CN2CCOCC2)on1)N1CCc2c(nc3cc(-c4ccccc4)[nH]n3c2=O)C1	28.2µM*
Cc1ccc(C(=O)N[C@H]2C[C@@H](c3nc(-c4ccc5c(c4)OCO5)no3)N(C)C2)cc1	i
Cc1nc(N2CCCC2)ncc1C(=O)Nc1ccc(OC(F)(F)F)cc1	i
COc1ccccc1CCC(=O)N1CCC(Oc2ncccc2C(=O)N(C)C)C1 (configuration not stated)	i
SMILES	KDM5B inhibitor
CN(C)S(=O)(=O)N1CCC(Nc2cccnc2)C1 (configuration not stated)	8.91µM*
Cn1cc([C@@H](NC(=O)CCc2ccc3c(c2)OCO3)C2CC(O)C2)cn1 (some centres not stated)	i
Cc1noc(C)c1-c1cc2cc(CO)oc2c(NCC2CCOCC2)n1	31.6µM*
COC(=O)C[C@@H]1CCN(C(=O)COc2ccccc2)C[C@@H]1CC1=NCCc2cc(OC)c(OC)cc21	25.1µM*
CC(C)Cn1ccc2c(NC(=O)C[C@H]3NC(=O)c4ccccc4NC3=O)cccc21	i
O=C(COc1ccc(C(=O)c2ccc(F)cc2)cc1)NC(=O)NCc1ccccc1	i
CC(C)NC(=O)[C@@H]1C[C@@H](NC(=O)c2cnc3c(O)cccn3c2=O)CN1C	35.5µM*
O=C1NC2(CCN(Cc3ccc(OC(F)(F)F)cc3)C2)COc2ccccc21 (configuration not stated)	22.4µM*
CCOC(=O)c1nc(-c2ccc(Br)o2)no1	i
C=CCNC(=O)c1cnn2c1CN(C(C)=O)CC2	i
O=C(CCc1cccnc1)NCc1ccccn1	i
COc1ccc(C(=O)/C=C/c2ccc(Br)cc2)cc1CSCC(=O)O	i
CCCC(=O)N1CCC(O)(c2ccccc2)[C@H](N2CCCC2)C1 (some centres not stated)	10µM*
Cc1cccc(C(=O)Nc2ccccc2SCc2ccsc2)c1	i
COc1cc(F)ccc1-c1ccnc2nc(CC(C)C)nn12	28.2µM*
Cc1cccc(-c2cc(C(=O)Nc3cccc(C(F)(F)F)c3)[nH]n2)c1O	i
NCC(=O)N1Cc2ccccc2CC2(CCN(CC3CCOCC3)C2)C1 (configuration not stated)	i
COCCn1c(=O)c2c(nc(-n3nc(C)cc3C)n2Cc2ccc(OC)cc2)n(C)c1=O	i
O=C(c1ccccc1)N1CCC2(Cc3ccccc3NC2=O)C1 (configuration not stated)	i
C[C@H](NC(=O)Cn1ccc2ccc(OCc3ccccc3)cc21)C(=O)O	i
Cc1ccc(-c2noc(-c3ccc(Br)cc3)n2)cc1	i
CC(=O)c1ccc(O)c(C)c1	i
Cc1nn2c(c1-c1ccnn1C(C)C)N(Cc1ccc(C(=O)O)s1)CCC2	25.1µM*
Cc1cc(C)c(C#N)c(N2CCC3(CCC(=O)N(CC(C)O)C3)CC2)n1 (configuration not stated)	28.2µM*
Cc1ncsc1C(=O)NCc1cccnc1	i
SMILES	KDM5B inhibitor
COc1ccc(CN2C(=O)[C@@H]3C[C@@H](CN3Cc3ccc(C(=O)O)cc3)Oc3ccccc32)cc1	i
CC(NC(=O)c1cccc(C#N)c1)C(=O)N1CCN(c2ccccn2)CC1 (configuration not stated)	25.1µM*
COc1ccc(-c2cnc3[nH]cc(CC(=O)NCc4cnccn4)c3c2)cc1	i
O=C1CC(c2cc(Br)ccc2F)c2cc3c(cc2N1)OCO3 (configuration not stated)	i
O=C(COC(=O)C(Cc1ccccc1)N1C(=O)C2C3C=CC(C4CC34)C2C1=O)c1ccc(Oc2c(Cl)cccc2[N+](=O)[O-])cc1 (configuration not stated)	i
CC(=O)c1csc(NC(=O)c2nn(C(C)C)c(=O)c3ccccc23)n1	i
CS(=O)(=O)Oc1ccc2c(=O)c(-c3ccccc3)coc2c1	i
COc1cc(OC)cc(C(=O)Nc2ccccc2C(=O)NCc2cccnc2)c1	i
Cc1cc(=O)n(CC(=O)N[C@H](c2ccccn2)C2CC(O)C2)nc1C (some centres not stated)	i
O=C1CC(c2ccccc2)N(C(=O)CNC(=O)c2ccccn2)CCCCCN1 (configuration not stated)	28.2µM*
COc1cc(C2C(C#N)=C(N)Oc3n[nH]c(C)c32)cc(Br)c1OCc1ccccc1 (configuration not stated)	i
CCOc1ccc(C(=O)N[C@@H]2CN(S(C)(=O)=O)C[C@H]2CN(C)C)cc1	i
Cc1ccc(-n2nc(C(=O)Nc3ccc(C)c(F)c3)c(=O)n(C)c2=O)cc1	i
COc1ccccc1OCCN1C(=O)C2(SC(NC(C)=O)=NN2C(C)=O)c2ccccc21 (configuration not stated)	i
COc1ccc(Cl)cc1NC(=O)Cn1c(N2CCCCC2)nc(C)c(C)c1=O	20µM*
CN(CCCC#N)CC1COc2ccccc2O1 (configuration not stated)	i
O=C(C1CC=CC1)N1CCC([C@@H]2CNC[C@H]2CO)CC1	i
CN(C)c1nc2c(c(=O)[nH]1)CCN(Cc1cc(F)c(F)c(F)c1)CC2	i
Cc1c(C(=O)O)cccc1-c1ccc(C=C(C#N)C#N)o1	i
Cn1ncc(CN2CCCC23CCN(c2ccc(C(F)(F)F)cn2)CC3)c1C1CC1	22.4µM*
O=c1[nH]c(=O)n(-c2ccccc2F)c2c1C(C(F)(F)F)(C(F)(F)F)N=C(c1ccncc1)N2	i
COc1ccc(C(=O)N2CCN(c3nc4cccnc4o3)CC2)cc1C#N	i
